From PubChem BioAssay
Hits are enriched below; roughly 6.7% of the tested compounds scored in any of these assays.
C diff growth: inhibitors of Clostridium difficile growth | Clostridium difficile clinical isolate growth, OD600, 24 h; hits give low values | growth activity, negative = inhibition, % at 16 µg/mL (by protocol) | 86,000 tested, 0.25% active;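 active means mean growth activity at or below -80% and every replicate also at or below -80%; inconclusive means mean at or below -80% but some replicate above -80%; inactive means mean growth activity above -80%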;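 further: 0% = DMSO wells and -100% = levofloxacin 16 µg/mL wells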
Pf Dd2 inh: P. falciparum Dd2 growth inhibition; SYBR Green, 72 h; hits give low values; activity change, % at 10 µM; 94,000 tested, 2.3% active; AID 1159554; in the data active means activity change below about -80%; inconclusive means no clear call, values can overlap the other calls
T cruzi growth-1: inhibitors of T. cruzi proliferation; T. cruzi beta-gal in NIH3T3, GalScreen luminescence, 90 h; 77,000 tested, 5.9% active; inhibition, % at 8.34 µM;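 active means mean inhibition above about 93%, with at least 55% of replicates each passing it, limit read from the data, passing the limit was not always enough; inconclusive means only one of those two conditions holds; inactive means neither condition holds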
T cruzi growth-2: blocks T. cruzi growth in NIH3T3 host cells; shares compounds with T cruzi growth-1; T. cruzi beta-gal in NIH3T3, GalScreen luminescence, 90 h; inhibition, % at 8.35 µM; 5,600 tested, 72% active; AID 651739;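 active means mean replicate inhibition above about 95% and at least 55% of replicates individually reaching it, limit read from the data; inconclusive means only one of the two criteria is met; inactive means neither criterion is met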
T cruzi growth-3: inhibitors of T. cruzi proliferation; shares compounds with T cruzi growth-1; T. cruzi beta-gal in NIH3T3, GalScreen luminescence, 90 h; inhibition, % at 2.09 µM; 5,600 tested, 21% active;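 active means mean inhibition above about 95%, with at least 55% of replicates also reaching it, limit read from the data; inconclusive means meets just one of the two conditions; inactive means meets neither condition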;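 further: plate controls were neutral control median for no effect and positive control median for full effect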
NIH3T3 tox: kills mouse NIH/3T3 fibroblasts | shares compounds with T cruzi growth-1 | cytotoxicity (signal decrease), % at 8.35 µM | 5,600 tested, 14% active | NIH/3T3 viability, CellTiter-Glo ATP luminescence, 90 h;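 active means mean signal decrease across replicates above about 35% based on untreated-well scatter, with enough replicates individually passing, limit read from the data; inconclusive means no rule stated though some were filed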;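 further: 0% = median of neutral control wells and 100% = median of positive control wells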
NIH3T3 tox 2: NIH/3T3 (mouse) viability loss | shares compounds with T cruzi growth-1 | NIH/3T3 viability, CellTiter-Glo ATP luminescence, 90 h | inhibition, % at 24.9 µM | 5,600 tested, 56% active;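 active means mean loss of cell viability signal at or above a set limit, and enough replicates individually reaching it; inconclusive means meets only the mean limit or only the replicate share; inactive means meets neither condition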;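 further: 0% = median of neutral control wells and 100% = median of positive control wells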
Numbers without * were called inactive; ? = inconclusive; . = no result given; ! = not active in a repeat.

SMILES	C diff growth	Pf Dd2 inh	T cruzi growth-1	T cruzi growth-2	T cruzi growth-3	NIH3T3 tox	NIH3T3 tox 2
C[C@@H]1CCCCO[C@H](CN(C)C(=O)Nc2cccc3ccccc23)[C@H](C)CN([C@H](C)CO)C(=O)c2cc(NS(C)(=O)=O)ccc2O1	3.3	-59.4	11.1	.	.	.	.
O=C(c1ccc(F)cc1)N1CCCCN2[C@H](CO)[C@H](c3ccc(-c4ccc(F)cc4)cc3)[C@H]2C1	33.0	-17.0	107.1*	103.2*	80.8	31.2	105.5*
CC(C)CC#Cc1cnc2c(c1)C(=O)N([C@@H](C)CO)C[C@@H](C)[C@H](CN(C)C(=O)Nc1cc(F)ccc1F)O2	-7.6	-75.6	115.0*	101.4*	99.7*	12.7	74.4*
C[C@@H]1CCCCO[C@H](CN(C)C(=O)NC2CCCCC2)[C@H](C)CN([C@H](C)CO)C(=O)c2cc(NC(=O)Nc3cccc4ccccc34)ccc2O1	-5.7	-75.6	84.9	.	.	.	.
O=C(C[C@@H]1C=C[C@H](NC(=O)C2CCC2)[C@@H](CO)O1)Nc1nccs1	3.0	17.6	.	.	.	.	.
CO[C@H]1CN(C)C(=O)c2cc(NC(=O)C3CCCCC3)ccc2OC[C@H](C)N(Cc2nccs2)C[C@@H]1C	-1.3	-54.6	8.7	.	.	.	.
CC(C)NC(=O)N1C[C@@H]2[C@H](c3ccccc31)[C@H](CO)N2C(=O)c1cccnc1	10.3	20.1	-20.3	.	.	.	.
C[C@@H]1CCCCO[C@H](CN(C)S(=O)(=O)c2ccc(Cl)cc2)[C@H](C)CN([C@H](C)CO)C(=O)c2cc(NC(=O)C3CCCCC3)ccc2O1	-1.0	-84.3*	110.0*	100.6*	108.1*	-11.7	8.3
C[C@@H]1CCCCO[C@H](CN(C)C(=O)Nc2cccc3ccccc23)[C@H](C)CN([C@@H](C)CO)C(=O)c2cc(N(C)C)ccc2O1	-9.0	-54.8	80.5	.	.	.	.
C[C@H](CO)N1C[C@H](C)[C@@H](CN(C)Cc2ccc(C(F)(F)F)cc2)OCCCC[C@H](C)Oc2ccc(N(C)C)cc2C1=O	18.6	-20.0	108.5*	110.9*	94.5	-7.7	96.7*
C[C@H]1CCCCO[C@@H](CN(C)Cc2ccc(C(F)(F)F)cc2)[C@@H](C)CN([C@@H](C)CO)C(=O)c2cc(NS(=O)(=O)c3ccc(Cl)cc3)ccc2O1	30.1	-28.4	93.2	.	.	.	.
O=C(Nc1cc(F)ccc1F)N1CCCCN2[C@H](CO)[C@@H](c3ccc(-c4ccncc4)cc3)[C@@H]2C1	12.8	-16.3	88.1	.	.	.	.
CN(C)C(=O)C[C@@H]1CC[C@H]2[C@H](COc3ccc(NC(=O)c4cnccn4)cc3C(=O)N2C)O1	-2.6	4.9	-72.4	.	.	.	.
Cc1noc(C)c1NC(=O)Nc1ccc2c(c1)C(=O)N([C@H](C)CO)C[C@H](C)[C@H](CN(C)S(=O)(=O)c1cn(C)cn1)O2	-4.9	9.0	53.4	.	.	.	.
COc1ccc(C#Cc2ccc([C@H]3[C@@H](CO)N4CCCCN(C(=O)c5ccncc5)C[C@@H]34)cc2)cc1	-19.6	5.9	116.4*	103.6*	63.6	22.6	26.0
C/C=C/c1ccc2c(c1)O[C@@H](CN(C)C(=O)Nc1ccc(F)cc1)[C@H](C)CN([C@@H](C)CO)S2(=O)=O	3.2	0.9	-14.5	.	.	.	.
COc1ccc(S(=O)(=O)N(C)C[C@H]2OCCCC[C@H](C)Oc3ccc(NC(=O)C4CCCCC4)cc3C(=O)N([C@H](C)CO)C[C@@H]2C)cc1	-0.1	-41.2	59.5	.	.	.	.
C[C@@H](O)C#Cc1ccc([C@H]2[C@H]3CN(S(=O)(=O)c4ccccc4)CCCCN3[C@H]2CO)cc1	-5.8	?	72.5	.	.	.	.
COc1ccc(S(=O)(=O)Nc2ccc3c(c2)C(=O)N([C@H](C)CO)C[C@@H](C)[C@@H](CN(C)CC2CC2)O3)cc1	3.8	-42.6	2.7	.	.	.	.
C[C@@H]1CN([C@@H](C)CO)S(=O)(=O)c2ccc(-c3cccc(C(=O)N(C)C)c3)cc2O[C@@H]1CN(C)Cc1ccc2c(c1)OCO2	2.3	-55.3	.	.	.	.	.
C[C@H](CO)N1C[C@H](C)[C@H](CN(C)Cc2ccccn2)Oc2cc(C#CC3CC3)ccc2S1(=O)=O	-2.8	-22.9	59.5	.	.	.	.
N#Cc1cccc(-c2ccc([C@@H]3[C@H](CO)N4CCCCN(C(=O)Nc5ccc(F)cc5)C[C@@H]34)cc2)c1	73.0	7.6	94.1	.	.	.	.
C[C@@H]1CN([C@H](C)CO)C(=O)c2cc(NS(=O)(=O)c3ccc(Cl)cc3)ccc2O[C@@H](C)CCCCO[C@H]1CN(C)Cc1ccc2c(c1)OCO2	.	-71.2	106.0*!	97.3*	106.8*	19.8	103.6*
CC(C)CC#Cc1ccc2c(c1)O[C@@H](CN(C)S(=O)(=O)c1cccc(F)c1)[C@H](C)CN([C@H](C)CO)S2(=O)=O	7.8	-56.5	121.0*	103.1*	86.6	45.3*	106.4*
CCc1csc(N2[C@H](C#N)[C@H](c3ccc(C#Cc4ccc(F)cc4)cc3)[C@H]2CO)n1	17.7	-50.6	93.5	.	.	.	.
SMILES	C diff growth	Pf Dd2 inh	T cruzi growth-1	T cruzi growth-2	T cruzi growth-3	NIH3T3 tox	NIH3T3 tox 2
CN(C[C@@H]1N[C@H](CO)[C@@H]1c1ccc(-c2ccccc2)cc1)C(=O)C1CCC1	-3.6	-23.5	.	.	.	.	.
COc1ccc(S(=O)(=O)N2C[C@@H](O)COC[C@H]3O[C@@H](CC(=O)NCc4ccc(Cl)c(Cl)c4)CC[C@@H]32)cc1	-2.4	-67.8	118.0*	107.0*	24.8	7.7	25.8
CCCNC(=O)N1[C@H](C(=O)N2CCCCC2)[C@@H](CO)[C@@H]2Cn3c(ccc(-c4ccc(F)cc4)c3=O)[C@@H]21	-8.7	.	97.5*	16.5	-18.6	-14.0	5.6
C[C@H](CO)N1C[C@H](C)[C@H](CN(C)Cc2ccc(Cl)c(Cl)c2)Oc2c(NC(=O)Nc3ccc(F)cc3)cccc2C1=O	.	-8.7	60.4	.	.	.	.
O=C(Nc1ccccc1F)N1CCCCN2[C@@H](CO)[C@@H](c3ccc(C#Cc4cccnc4)cc3)[C@@H]2C1	10.4	-76.1	106.7*	96.7*	94.2	15.6	59.8*
C[C@H](CO)N1C[C@H](C)[C@H](CN(C)C(=O)Nc2cccc3ccccc23)Oc2c(NC(=O)c3nc4ccccc4s3)cccc2C1=O	.	-30.6	81.8	.	.	.	.
C[C@H](CO)N1C[C@H](C)[C@@H](CN(C)C(=O)Nc2cccc3ccccc23)OCCCC[C@H](C)Oc2ccc(NS(=O)(=O)c3cccs3)cc2C1=O	4.6	-67.6	102.2*	105.6*	55.5	-19.9	-24.2
COc1ccccc1-c1ccc2c(c1)O[C@@H](CN(C)C(C)=O)[C@H](C)CN([C@H](C)CO)S2(=O)=O	3.0	18.2	16.5	.	.	.	.
C[C@@H]1CN([C@H](C)CO)S(=O)(=O)c2ccc(C#C[C@@H](C)O)cc2O[C@@H]1CN(C)Cc1ccncc1	-4.1	-34.8	75.5	.	.	.	.
CN(C)CC#Cc1ccc([C@@H]2[C@@H](CO)N3CCCCN(C(=O)Nc4cc(F)ccc4F)C[C@@H]23)cc1	11.9	-27.1	106.4*	101.1*	34.5	-17.4	45.3*
